The campaign covered roughly 320,000 compounds. About 2,100 (0.66%) were called active. Not shown: some 53% with an inconclusive outcome. Calls follow the shape of the dose curve; as a rule, active = well fitted inhibition curve with a large enough effect in the signal ratio, with a control signal flat (not every such curve was filed as active); inconclusive = small, poorly fitted or top-dose-only effect, or effect the other way, or a change in a side signal; inactive = flat fitted curve, though single readings scatter; the % refers to the signal ratio. For the sample, actives were picked, then their nearest neighbours and some compounds at random.
assay: qHTS Assay for Lipid Storage Modulators in Drosophila S3 Cells; conditions: BODIPY lipid droplet fluorescence, 18-24 h, cells fed with added oleic acid; cell number change: measured here: cell count max response; series mostly up to 46.1 µM;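 as to cell number change: cells counted by Cell Tracker Red CMTPX staining in the red channel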; as to lipid storage change, negative = inhibition: % is scaled to controls: 0 for no effect and ±100 for the full control effect
Text: NIH Molecular Libraries Probe Production Centers Network [MLPCN] NIH Chemical Genomics Center [NCGC] MLPCN Grant: 1 R03 MH085686-01 Assay Submitter (PI): Beller, Mathias; Max-Planck-Institut fur Biophysikalische Chemie NCGC Assay Overview: Storing lipids as a reservoir for energy or the anabolism of elementary metabolites is a common feature of probably all cells and is conserved from bacteria to humans. The universal cellular lipid storage organelle is the so-called lipid storage droplet (LD). Although ubiquitous, LDs share a simple structure composed of a hydrophobic core that harbors the storage lipids, which is shielded by a droplet-specific phospholipid monolayer to which proteins are attached. The current model of LD biogenesis involves an incorporation of the lipid core into the membrane leaflets of the endoplasmic reticulum (ER) followed by a subsequent budding-like maturation of a LD, which ultimately pinches off. Once released, LD volume can increase by localized lipogenesis or fusion of existing droplet. Storage lipids are re-mobilized enzymatically by lipase activity. Lipase regulation in the adipocyte is heavily studied and involves multiple components including catecholamine signaling, the LD-associated proteins Perilipin and comparative gene identification (CGI-58) and at least two lipases named hormone sensitive lipase (HSL) and adipocyte triglyceride lipase (ATGL). LD regulation outside of the adipocyte is poorly understood and only few components are known. However, there is an urgent need to learn more about ectopic fat depots as mislocalized storage of lipids, for example in the liver or muscle, is an eminent health problem associated with insulin resistance or the metabolic syndrome. We developed a laser-scanning cytometer assay to enable 1,536-well screening and combined the results of the small molecules screen with an RNAi database based on lipid storage.
Triacsin C (Sigma-Aldrich T-4540), an inhibitor of long-chain fatty acyl CoA synthetase that blocks synthesis of triglycerides, was used as a positive control for lipid under-storage. A total of 23 nL of compound solution of different concentrations were transferred to the assay plates using a Kalypsys pin tool equipped with a 1,536-pin array containing 10-nL slotted pins (FP1S10, 0.457-mm diameter, 50.8 mm long; V&P Scientific). One microliter of oleic acid (400 uM) was added, and the plate was lidded with stainless steel rubber gasket lined lids containing pinholes. […] Fluorescence was detected by excitation of the fluorophores with a 488-nm laser on an Acumen Explorer (TTP Lab Tech). The total intensity in channel 2 (500-530 nm) reflected lipid droplet accumulation. Cells were detected using channel 3 (575-640 nm) with 5-um width and 100-um depth filters. The ratio of the number of objects in PMT channel 2 over the number of objects in PMT channel 3 was also calculated. Percent activity was computed relative to an internal control (100% inhibited lipid droplet deposition due to the presence of 20 uM Triacsin C), which was added to 32 wells/plate.
Potency is read from the fitted curve at half-maximal effect.

| SMILES | Potency | cell number change [%] | lipid storage change, negative = inhibition |
| --- | --- | --- | --- |
| Cc1ccc(-c2cc(C(F)F)n3ncc(C(=O)N4CCc5ccccc5C4)c3n2)cc1 | inactive | 3.7 |  |
| CN(C(=O)/C=C/c1ccc([N+](=O)[O-])s1)c1ccccc1 | inactive | 5.5 |  |
| COC(=O)C(C)N(c1ccc(C)cc1)S(=O)(=O)c1c(C)[nH]c(=O)[nH]c1=O (configuration not stated) | 25.9 µM (active) | 6.83 |  |
| COc1ccc(C(CCN(Cc2ccc(OC)c(OC)c2)C(C)=O)c2ccccc2)cc1 (configuration not stated) | inactive | -3.52 |  |
| Cc1nnc(SCc2ccon2)n1-c1ccccc1 | inactive | -2.33 |  |
| Cc1noc(NS(=O)(=O)c2ccc(NC(=O)CCn3c(=O)oc4ccccc43)cc2)c1C | inactive |  |  |
| O=S(=O)(c1cccc(C(F)(F)F)c1)N1CCCC1c1cccnc1 (configuration not stated) | inactive | 4.77 |  |
| CCc1cc2c(-c3ccccc3)cc(=O)oc2cc1OC(C)C(=O)NCC1CCC(C(=O)O)CC1 (configuration not stated) | inactive | 17.8 |  |
| Oc1ccccc1-c1nc(NCc2ccccc2)c2ccccc2n1 | inactive | 2.04 |  |
| O=C(/C(=C/c1cccc(Cl)c1)c1nc2ccccc2[nH]1)c1ccccc1 | 9.2 µM (active) | -22.6 |  |
| CC1=NN(C(N)=S)C(=O)C1N=Nc1ccccc1Cl (configuration not stated) | 6.51 µM (active) | -28.8 |  |
| Fc1ccc(CNn2cnnc2SCc2ccc(F)cc2)cc1 | inactive | 9.34 |  |
| CCOC(=O)c1[nH]c(C)c(C(=O)OCCN2C(=O)c3ccccc3C2=O)c1C | inactive | -20.4 |  |
| Cc1cccc(C)c1N(CC(=O)NCc1ccccc1)C(=O)c1csnn1 | inactive | -7.94 |  |
| O=C(NCCOC(=O)C1COc2ccccc2O1)C1COc2ccccc2O1 (configuration not stated) | inactive |  |  |
| CCOCCCNC(=O)c1ccc2c(c1)N=C(CC)c1cc(Br)ccc1S2 | inactive | 13.2 |  |
| COc1ccc(CC(=O)N/N=C(\C)CC(=O)Nc2ccc3c(c2)OCCO3)cc1OC | inactive | -9.52 |  |
| O=C(O)CC12CC3CC(C1)CC(n1ncc(NCc4ccc5c(c4)OCO5)c(Cl)c1=O)(C3)C2 | inactive | 16.3 |  |
| CCC(=O)c1ccc(OCC(=O)OCC(=O)NC2CCCC2)cc1 |  | -7.74 | 7.81% [at 0.0737 µM] (inactive) |

| SMILES | Potency | cell number change [%] | lipid storage change, negative = inhibition |
| --- | --- | --- | --- |
| COc1ccc(N2CCN(CC(=O)Nc3cccc(S(=O)(=O)N4CCOCC4)c3)CC2)cc1 | 16.4 µM (active) | -21.6 |  |
| COc1ccc(CCNC(=O)C2CCN(C(=O)c3ccc(OC)c(OC)c3)CC2)cc1 | inactive |  |  |
| COc1ccccc1NC(=O)COC(=O)/C=C/c1ccc2c(c1)OCO2 | inactive | 18 |  |
| O=S(=O)(NCC(c1ccccc1)N1CCC(O)CC1)c1ccc(Cl)cc1 (configuration not stated) | inactive |  |  |
| O=C(COc1ccc(Cl)cc1)Nc1ccc(N2CCN(C(=O)c3ccco3)CC2)cc1 | inactive | -2.54 |  |
| CCNC(=S)N1CCc2cc(OC)c(OC)cc2C1COc1ccccc1OC (configuration not stated) | 11.6 µM (active) | -25.8 |  |
| CCOc1cc(/C=C2\COc3ccccc3C2=O)cc(Br)c1OCC(=O)N(C)C | inactive | 21.8 |  |
| CCC(C)(C)n1nnnc1C(c1cc2cc(C)cc(C)c2[nH]c1=O)N1CCCC1 (configuration not stated) | inactive | 6.4 |  |
| NS(=O)(=O)c1cccc(NS(=O)(=O)c2ccc3ccccc3c2)c1 | inactive | -9.72 |  |
| O=C(COc1ccccc1)NCc1ccccc1 | inactive |  |  |
| O=C(OCc1ccc(Cl)c(Cl)c1)c1ccc[nH]1 | inactive | 0.855 |  |
| CN(C)S(=O)(=O)N1CCN(c2cc(Cl)ccc2Cl)CC1 | inactive | -20.4 |  |
| CC(C)C(c1nnnn1C1CCCCC1)N1CCc2ccccc21 (configuration not stated) | inactive | 19.2 |  |
| CC(C)COc1ccccc1C(=O)NC(CO)C(=O)O (configuration not stated) | inactive | -5.46 |  |
| Cn1c2ccccc2c(=O)c2ccc(C#Cc3ccc(N)cc3)cc21 | inactive | 2.27 |  |
| O=C(O)CCC(=O)N1CCc2cc(S(=O)(=O)NCc3ccc(Cl)cc3)ccc21 | inactive |  |  |
| CCCCn1c(CN2CCN(c3ccccc3)CC2)nc2c1c(=O)n(C)c(=O)n2C | 20.6 µM (active) | -29.7 |  |
| Cc1ccccc1N(Cc1cc(=O)[nH]c2ccccc12)C(=O)CCl | inactive | 13.2 |  |
| CCn1cc(C(=O)OC)c(=O)c2ccc(C)nc21 | inactive | 4.24 |  |

| SMILES | Potency | cell number change [%] | lipid storage change, negative = inhibition |
| --- | --- | --- | --- |
| COCCOCC(=O)Nc1ccc(S(=O)(=O)Nc2cc(C)nc(C)n2)cc1 | inactive | 21.3 |  |
| CCc1ccc(N2CC(C(=O)Nc3nc4ccc(S(C)(=O)=O)cc4s3)CC2=O)cc1 (configuration not stated) | 2.31 µM (active) | -21.1 |  |
| O=[N+]([O-])c1ccccc1/C=N/N1CCN(Cc2ccccc2)CC1 | 1.3 µM (active) | -5.28 |  |
| O=C(Nc1cccc(C(F)(F)F)c1)c1ccc(-n2cncn2)nc1 | inactive | 5.24 |  |
| COc1ccc(CCCC(=O)NC2CCCCC2)cc1 | inactive | 0.276 |  |
| COCCCNCCCOc1ccc(C)cc1Br | inactive | -14.3 |  |
| O=C(CN1CCN(Cc2ccccc2Cl)CC1)N/N=C/C=C\c1ccccc1[N+](=O)[O-] | inactive | 0.435 |  |
| CN(C)S(=O)(=O)c1ccc(C(=O)Oc2coc(CSc3ncccn3)cc2=O)cc1 | inactive | 6.85 |  |
| COc1ccccc1CC(=O)NCCc1c[nH]c2ccccc12 | 0.231 µM (active) | 10.3 |  |
| Cc1cccc(NC(=O)CCS(=O)(=O)c2ccccc2)n1 | inactive | 3.85 |  |
| CC1=N/C(=C/c2ccco2)C(=O)O1 | inactive | -0.878 |  |
| Cc1[nH]n(-c2ccccc2)c(=O)c1N=Nc1ccccc1C(=O)N1CCOCC1 | inactive | -24.3 |  |
| Cc1nnc(N/N=C/c2ccco2)n1N | inactive | -14 |  |
| Oc1ccc2ccccc2c1N=Nc1ccc(F)cc1 | 5.8 µM (active) | -18.6 |  |
| O=S(=O)(O)c1cc(OS(=O)(=O)c2ccccc2)cc2ccccc12 | inactive | 6.99 |  |
| CCOC(=O)C1(C)NC(c2ccc(O)cc2)C2C(=O)N(c3ccccc3)C(=O)C21 (configuration not stated) | 20.6 µM (active) | 13.7 |  |
| O=C(N[C@@H](Cc1ccccc1)C(=O)OCc1ccccc1)c1nc[nH]c1C(=O)N[C@@H](Cc1ccccc1)C(=O)OCc1ccccc1 | 3.26 µM (active) |  |  |
| CC(C)N1C(=O)S/C(=C/c2cccnc2)C1=O | inactive | 16.4 |  |
| O=C1CC(c2ccco2)CC(O)=C1C=Nc1ccccc1-c1ccccc1 (configuration not stated) | inactive | 5.01 |  |
